Values without a mark were called inactive. For some of these results: Potency and affinity values are given separately. Calls of active or inactive are those of the source. Unless noted, how the calls were made is not given here.

Assay [1] is described as follows: antimalarial activity against Dd2 strain (AID 2302;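 active means growth inhibition above 50% at the single 2 µM test dose, taken to imply half-maximal potency below 2 µM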;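 further: 0% = DMSO untreated growth and 100% = chloroquine plus artemisinin killed control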). Particulars: P. falciparum Dd2 in RBCs, LDH growth readout, 72 h; at 2 µM; stronger effect = higher value.
The target in assay [2] is L-lactate dehydrogenase (Plasmodium falciparum (isolate CDC / Honduras)) (UniProt Q27743). In words: PfLDH activity inhibition – cell lysate, 3D7 strain, counter-screen for P. falciparum growth inhibition project (AID 2304).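 Further: 0% = vehicle and 100% = reference inhibitor.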 Particulars: P. falciparum 3D7 crude extract, LDH APAD/NBT absorbance; at 2 µM; stronger effect = higher value. In general terms: A counterscreen serves to expose hits that act by an unwanted route or on another target.

The nature of assay [3]: inhibition of 3D7 malaria parasite growth – strain 3D7 (AID 2306).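 Further: 0% = DMSO wells and 100% = chloroquine plus artemisinin control wells.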 Conditions: P. falciparum 3D7 erythrocytic growth, LDH absorbance, 72 h; at 2 µM; stronger effect = higher value.
For assay [4], the target named is Calcium-dependent protein kinase 1 (Plasmodium falciparum (isolate 3D7)) (UniProt P62344). Nature of the assay: PfCDPK1 kinase inhibitors, biochemical, TCAMS library (AID 1159585; cut-off not given, nearly all actives have IC50 up to about 0.98 µM;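 further: inhibitors leave more ATP so luminescence rises with inhibition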). Particulars: recombinant PfCDPK1, Kinase-Glo ATP depletion luminescence.
In assay [5] the target is Plasmodium falciparum protein kinase 6 (PK6, PF3D7_1337100) (UniProt Q8IDW1). Nature of the assay: PfPK6 kinase inhibitors, biochemical, TCAMS library (AID 1159586). Conditions: recombinant PfPK6, Kinase-Glo ATP depletion luminescence. On the technique in general: In Kinase-Glo more light means more ATP remaining.
Assay [6] concerns the target Protein kinase 7 (PK7), Plasmodium falciparum 3D7 (PF3D7_0213400) (UniProt Q7YTF7). Nature of the assay: inhibition of Plasmodium PK7 catalytic activity – biochemical, TCAMS antimalarial set, Kinase-Glo luminescence (AID 1159587). Particulars: recombinant PfPK7, Kinase-Glo ATP depletion luminescence.
For assay [7], the target named is Calcium-dependent protein kinase 4 (Plasmodium falciparum (isolate 3D7)) (UniProt Q8IBS5). Nature of the assay: PfCDPK4 kinase inhibitors, biochemical, TCAMS library (AID 1159588; cut-off not given, nearly all actives have IC50 up to about 0.91 µM). Conditions: recombinant PfCDPK4, Kinase-Glo ATP depletion luminescence.
The nature of assay [8]: human hepatoma cell viability loss – ATP luminescence, cytotoxicity control for P. falciparum antimalarial project, primary screen (AID 2303;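 active means inhibition above 50%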;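 further: 0% = DMSO wells and 100% = digitonin-killed cells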). Particulars: HepG2 viability, 24-48 h, at 10 µM, stronger effect = higher value.

Calcium-dependent protein kinase 4 (Plasmodium falciparum (isolate 3D7)), sequence (Q8IBS5 whole entry, looked up): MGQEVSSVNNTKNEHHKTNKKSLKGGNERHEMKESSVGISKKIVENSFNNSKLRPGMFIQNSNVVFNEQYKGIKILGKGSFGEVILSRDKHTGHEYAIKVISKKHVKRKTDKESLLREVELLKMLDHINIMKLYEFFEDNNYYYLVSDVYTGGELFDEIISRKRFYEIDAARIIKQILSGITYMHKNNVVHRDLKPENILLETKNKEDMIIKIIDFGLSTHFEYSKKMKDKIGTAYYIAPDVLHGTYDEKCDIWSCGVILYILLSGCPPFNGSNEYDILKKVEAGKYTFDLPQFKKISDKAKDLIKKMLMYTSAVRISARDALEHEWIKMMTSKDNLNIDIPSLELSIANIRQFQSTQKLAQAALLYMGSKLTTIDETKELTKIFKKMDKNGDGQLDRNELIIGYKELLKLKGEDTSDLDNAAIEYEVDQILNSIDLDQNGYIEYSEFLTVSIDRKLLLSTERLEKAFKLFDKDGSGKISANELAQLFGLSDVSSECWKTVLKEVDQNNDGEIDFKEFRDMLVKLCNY
L-lactate dehydrogenase (Plasmodium falciparum (isolate CDC / Honduras)), sequence (Q27743 whole entry, looked up): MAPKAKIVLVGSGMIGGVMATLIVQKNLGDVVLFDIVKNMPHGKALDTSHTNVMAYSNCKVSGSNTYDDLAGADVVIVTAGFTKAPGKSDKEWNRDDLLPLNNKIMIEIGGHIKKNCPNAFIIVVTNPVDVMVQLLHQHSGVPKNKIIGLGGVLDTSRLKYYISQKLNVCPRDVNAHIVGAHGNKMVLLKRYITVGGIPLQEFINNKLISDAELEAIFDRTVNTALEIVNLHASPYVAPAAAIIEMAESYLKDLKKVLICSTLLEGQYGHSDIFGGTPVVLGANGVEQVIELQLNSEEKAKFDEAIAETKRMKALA
Plasmodium falciparum protein kinase 6 (PK6, PF3D7_1337100), sequence (Q8IDW1 1-305): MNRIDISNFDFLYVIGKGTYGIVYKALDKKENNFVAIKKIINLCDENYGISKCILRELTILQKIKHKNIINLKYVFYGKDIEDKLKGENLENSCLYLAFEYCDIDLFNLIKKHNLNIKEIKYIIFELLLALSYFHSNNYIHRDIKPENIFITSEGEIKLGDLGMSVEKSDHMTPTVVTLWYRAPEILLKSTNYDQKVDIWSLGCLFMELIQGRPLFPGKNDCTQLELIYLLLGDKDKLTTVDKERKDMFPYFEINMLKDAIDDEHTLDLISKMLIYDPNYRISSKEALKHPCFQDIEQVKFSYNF
Protein kinase 7 (PK7), Plasmodium falciparum 3D7 (PF3D7_0213400), sequence (Q7YTF7 1-343): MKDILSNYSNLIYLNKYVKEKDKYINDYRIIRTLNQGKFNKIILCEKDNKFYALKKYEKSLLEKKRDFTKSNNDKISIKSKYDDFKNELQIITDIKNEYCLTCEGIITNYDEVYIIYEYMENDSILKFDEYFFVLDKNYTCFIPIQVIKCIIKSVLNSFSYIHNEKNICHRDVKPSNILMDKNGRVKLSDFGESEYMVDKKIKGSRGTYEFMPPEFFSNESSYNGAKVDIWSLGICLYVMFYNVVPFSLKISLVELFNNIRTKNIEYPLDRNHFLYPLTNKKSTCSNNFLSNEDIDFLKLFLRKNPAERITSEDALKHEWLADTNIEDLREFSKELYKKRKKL
Calcium-dependent protein kinase 1 (Plasmodium falciparum (isolate 3D7)), sequence (P62344 whole entry, looked up): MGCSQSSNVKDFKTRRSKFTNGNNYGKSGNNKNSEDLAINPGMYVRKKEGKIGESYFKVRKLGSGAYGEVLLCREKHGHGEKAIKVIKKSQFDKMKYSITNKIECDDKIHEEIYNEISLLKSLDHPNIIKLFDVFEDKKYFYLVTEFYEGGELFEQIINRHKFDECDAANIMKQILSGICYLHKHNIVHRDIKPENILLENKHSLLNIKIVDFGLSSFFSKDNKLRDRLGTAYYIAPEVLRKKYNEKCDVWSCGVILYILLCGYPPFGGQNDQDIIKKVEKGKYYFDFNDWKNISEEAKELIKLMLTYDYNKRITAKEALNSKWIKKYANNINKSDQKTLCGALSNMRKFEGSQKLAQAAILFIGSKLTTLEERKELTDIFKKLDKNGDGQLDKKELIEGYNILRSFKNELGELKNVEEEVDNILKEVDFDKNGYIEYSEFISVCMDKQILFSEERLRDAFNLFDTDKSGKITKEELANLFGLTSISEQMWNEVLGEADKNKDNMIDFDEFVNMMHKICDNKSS

As usually defined, the inhibition is the change of the read-out against control, counted positive when it falls. Regarding `COc1cc(Cc2cnc(N)nc2N)cc(OCCCCCCN)c1OC`, the growth inhibition in assay [1] is -4%; in assay [3] it was 96% (active). The inhibition in assay [2] was -6%. Further, the outcome in assay [4], in assay [5], in assay [6] and in assay [7] was inactive.
On to `CCN(CC)CCCN(CCCN(CC)CC)c1cc(C)nc(Nc2ccc(Br)cc2)n1`, for which the values for the growth inhibition in assay [1] and in assay [3] were 40% and 101% (active), respectively. In assay [2], the inhibition was 6%. For the same compound, the result in assay [4], in assay [5], in assay [6] and in assay [7] was inactive.
In the case of `Cc1nc(N)nc(N)c1-c1ccc(Br)c(Br)c1`, the growth inhibition in assay [1] was 1%; in assay [3], 94% (active). Also, in assay [2], the inhibition was -2%. The result in assay [4], in assay [5], in assay [6] and in assay [7] was inactive.
`COc1cc2c(cc1OC)C(C)(C)CN1Cc3c(c(CO)c(OC)c(OC)c3OC)CC21` (stereo not drawn): the growth inhibition in assay [1] was 9%; in assay [3] it was 95% (active). In assay [2], the inhibition is 2%. For the same compound, the result in assay [4], in assay [5], in assay [6] and in assay [7] was inactive.
`Nc1ccncc1C(=O)NCCCCN1CCN(c2nsc3ccccc23)CC1`: the growth inhibition in assay [1] was 9%; in assay [3] it was 101% (active). The inhibition in assay [2] is 6%. Also, the result in assay [4], in assay [5], in assay [6] and in assay [7] was inactive.
Regarding `CC(CO)(CO)NCc1cc2ccc3ccsc3c2c2ccccc12`, the values for the growth inhibition in assay [1] and in assay [3] were 98% (active) and 96% (active), respectively. Also, the inhibition in assay [2] was 2%. Moreover, the outcome in assay [4], in assay [5], in assay [6] and in assay [7] was inactive.
In the case of `COc1ccc2c(CNCCCCCCNCc3c(OC)ccc4cc(OC)ccc34)c(OC)ccc2c1`, the growth inhibition is 79% (active) in assay [1] and 101% (active) in assay [3]. Also, the inhibition in assay [2] was -7%. Also, the result in assay [4], in assay [5], in assay [6] and in assay [7] was inactive.
Turning to `c1ccc2c(CNCCCN3CCN(CCCNCc4c5ccccc5cc5ccccc45)CC3)c3ccccc3cc2c1`, the growth inhibition in assay [1] was 100% (active); in assay [3], 101% (active). The inhibition in assay [2] was 0%. In addition, the result in assay [4], in assay [5], in assay [6] and in assay [7] was inactive.
In the case of `Cc1[nH]c(C)c(-c2ccc(Oc3ccc(C(F)(F)F)cc3)cc2)c(=O)c1Br`, the growth inhibition in assay [1] and in assay [3] was 97% (active) each time. For the same compound, the inhibition in assay [2] was -8%. The result in assay [4], in assay [5], in assay [6] and in assay [7] was inactive.
Take `c1ccc2c(c1)cc(CNCCCN1CCN(CCCNCc3cc4ccccc4c4ccccc34)CC1)c1ccccc12`: the growth inhibition was 98% (active) in assay [1] and 101% (active) in assay [3]. Moreover, the inhibition in assay [2] is 2%. For the same compound, the outcome in assay [4], in assay [5], in assay [6] and in assay [7] was inactive.
With `CCCc1cc(OC)c(CC2c3cc(O)c(Cl)cc3C(c3ccccc3)CN2C)cc1OC` (stereo not drawn), the growth inhibition in assay [1] and in assay [3] was 100% (active) in each case. Also, in assay [2], the inhibition is 4%. In addition, the outcome in assay [4], in assay [5], in assay [6] and in assay [7] was inactive.
In the case of `CCS(=O)(=O)c1ccc(/C(=N/OC)c2ccc[nH]2)cc1`, the figures for the inhibition in assay [8] and in assay [2] were -6% and -2%, respectively. Further, the growth inhibition in assay [3] is 85% (active). The outcome in assay [4], in assay [5], in assay [6] and in assay [7] was inactive.
Consider `COc1cccc(Cn2ccc3c4c(N)nc(N)nc4ccc32)c1`, for which the values for the growth inhibition in assay [1] and in assay [3] were 96% (active) and 99% (active), respectively. Besides, in assay [2], the inhibition was -2%. Also, the result in assay [4], in assay [5], in assay [6] and in assay [7] was inactive.
Take `c1ccc2sc(-c3csc(Nc4ccncc4)n3)nc2c1`: the inhibition in assay [8] is -4%; in assay [2], -1%. For the same compound, in assay [3], the growth inhibition is 86% (active). Also, the result in assay [4], in assay [5], in assay [6] and in assay [7] was inactive.
Take `C=CCOc1cc(Cc2cnc(N)nc2N)cc(OC)c1OC`: the inhibition in assay [8] is -14%; in assay [2] it was 2%. The growth inhibition in assay [3] was 81% (active). Further, the outcome in assay [4], in assay [5], in assay [6] and in assay [7] was inactive.
Consider `Oc1ccc2c(CNC3CCCCC3)c(O)ccc2c1CNC1CCCCC1`, for which the growth inhibition in assay [1] and in assay [3] was 101% (active) in each case. Further, the inhibition in assay [2] was -4%. For the same compound, the result in assay [4], in assay [5], in assay [6] and in assay [7] was inactive.
Consider `COc1cc2ncnc(Nc3ccc(OC(F)(F)c4ccccc4)cc3)c2cc1OC`, for which the inhibition in assay [8] is 14%; in assay [2], 2%. Moreover, in assay [3], the growth inhibition is 91% (active). The result in assay [4], in assay [5], in assay [6] and in assay [7] was inactive.
`CC(=NNc1nc2ccccc2s1)c1ccccn1`: the growth inhibition is 47% in assay [1] and 88% (active) in assay [3]. The inhibition in assay [2] was -2%. Also, the outcome in assay [4], in assay [5], in assay [6] and in assay [7] was inactive.
With `COc1ccc2nc3cc(Cl)ccc3c(Nc3ccc(Oc4ccc(Nc5c6ccc(Cl)cc6nc6ccc(OC)cc56)cc4)cc3)c2c1`, the figures for the growth inhibition in assay [1] and in assay [3] were 93% (active) and 86% (active), respectively. The inhibition in assay [2] was 7%. In addition, the outcome in assay [4], in assay [5], in assay [6] and in assay [7] was inactive.

The values are drawn from PubChem BioAssay.
